An excerpt weighted towards active compounds, which were near 10% of everything screened.
CtBP-E1A blk: CtBP/E1A binding inhibition. AlphaScreen GST-E1A/His-CtBP binding, 1536-well; active compounds read low. activity change, % (no concentration beside the values). hit rate 0.49% among 340,000; in the data active means activity change below about -65%; inconclusive means mostly about -30% to -63%; further: on the % scale 0 is the no-effect control and ±100 the full control effect
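AlphaScreen with 125 nM GST-E1A and 125 nM His-CtBP (5X stocks) in Tris pH 8.0, 300 mM NaCl, BSA, Tween 20, TCEP. Compounds preincubated 2 h at 37 deg C, then glutathione donor/nickel acceptor beads added for 1 h at 37 deg C in dark.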
Six1-Eya2 inh: inhibitors of human Six1/Eya2 interaction | Q15475+O00167 | AlphaScreen GST-Six1/His-Eya2 binding, biochemical; active compounds read low | activity change, % (test concentration not listed) | hit rate 0.56% among 360,000; in the data active means activity change below about -65%; inconclusive means mostly about -30% to -63%; further: on the % scale 0 is the no-effect control and ±100 the full control effect
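Compounds are tested against tagged Six1 and Eya2 proteins bridged by glutathione donor and nickel acceptor beads; after a one-hour incubation at 37 °C without light, AlphaScreen emission is recorded.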
HP1b binding inh: blocks HP1-beta chromodomain binding to methylated histone tails; Potency, µM (highest dose often 114 µM), for the others: top-dose activity change, negative = inhibition, actives largely listed as inhibitors; AlphaScreen HP1-beta / biotin-H3K9me3 peptide binding; hit rate 0.56% among 390,000; P83916; further: potency means the concentration at half of the fitted maximal effect; nearly all actives have a fitted effect of over 70% in size
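AlphaScreen: HP1-beta (50 nM) preformed 30 min with biotin-H3(1-18)K9me3 peptide (50 nM) in PBS pH 7.4, 0.01% Tween-20. Compound added for 30 min at RT, then streptavidin donor/nickel chelate acceptor beads (10 ug/mL) for 30 min.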
BAZ2B block: BAZ2B (human) inhibition; Q9UIF8; AlphaScreen BAZ2B-H3K14Ac peptide displacement; Potency, µM (top dose mostly 114 µM), for inactives: at the top dose activity change, negative = inhibition, hits mostly inhibitors; hit rate 4.4% among 360,000; further: potency means the concentration at half of the fitted maximal effect; on the % scale 0 is the no-effect control and ±100 the full control effect; nearly all actives have a fitted effect of over 60% in size
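Inhibition is scored as reduced AlphaScreen emission. The BAZ2B/b-H3(5-23)K14Ac complex (50 nM each) in PBS pH 7.4, 0.01% Tween-20 meets compound (up to 110 uM) for 30 min at RT before bead addition.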
JMJD2A Tudor: inhibitors of human JMJD2A Tudor domain | O75164 | AlphaScreen JMJD2A-Tudor / H3K4me3 peptide binding | Potency, µM (top dose mostly 114 µM), for inactives: at the top dose activity change, negative = inhibition, actives largely listed as inhibitors | hit rate 4.4% among 390,000 | AID 504339; further: potency means the concentration at half of the fitted maximal effect; on the % scale 0 is the no-effect control and ±100 the full control effect; nearly all actives have a fitted effect of over 50% in size
G9a block: blocks human histone lysine methyltransferase G9a. G9a H3K9 monomethylation, AlphaScreen, 2 h. Potency, µM (highest dose often 102 µM), for inactives: at the top dose activity, negative = inhibition, actives largely listed as inhibitors. hit rate 8.8% among 350,000; further: potency means the concentration at half of the fitted maximal effect; on the % scale 0 is the no-effect control and ±100 the full control effect; nearly all actives have a fitted effect of over 75% in size
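AlphaScreen read-out: biotin-H3K9 peptide (500 nM) methylation by 20 nM enzyme with 20 uM SAM, 2 h at room temperature after 15 min compound preincubation; anti-monomethyl H3K9 antibody plus donor/acceptor beads, 10 min dark.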
Numbers without * were called inactive; ? = inconclusive; . = no result shown; [ ] = remark or other dose. Unless noted, the call rests on the fitted dose curve; in most records, active means well fitted inhibition curve with a large enough effect; inconclusive means small, poorly fitted or top-dose-only effect; inactive means no such curve, though single readings can be large or run the other way.

SMILES | CtBP-E1A blk | Six1-Eya2 inh | HP1b binding inh | BAZ2B block | JMJD2A Tudor | G9a block
CCCCOC(=O)C1=C(C)Nc2ncnn2C1c1ccc(OC)c(OC)c1 (configuration not stated) | -2 | -2 | 35% | ? | -29% | 50µM*
O=S(=O)(c1ccc(=S)[nH]c1)N1CCCCC1 | . | 2 | 31% | -3% | -3% | 0.79µM*
COc1cccc(C(=O)N2CCN(Cc3ccccn3)CC2)c1 | 6 | 2 | -23% | 20µM* | 3.5µM* | 45µM*
Oc1ccc(Cl)cc1CNCC1CCCO1 (configuration not stated) | 6 | 1 | ? | 50µM* | 3.2µM* | -7%[2.33 µM]
CCCCn1c(N)c(N(CC(C)C)C(=O)CSc2nn(-c3ccc(F)cc3)c(=S)s2)c(=O)[nH]c1=O | -3 | 1 | 33% | . | -16% | .
COc1ccc(CCN(C)C(=O)C2CCN(Cc3cccc(OC)c3OC)CC2)cc1OC | -8 | 6 | -16% | ? | 3.2µM* | .
CCOc1ccc(N(C(C)C(=O)NN=C2CCCCCCC2)S(C)(=O)=O)cc1 (configuration not stated) | 1 | -1 | 29% | -4% | -2% | 8%[59 µM]
Cc1cc2nc(CO)[nH]c2cc1C | . | -3 | 60% | -5% | -9% | 18%
Nc1cc(C(F)(F)F)ccc1NCCc1ccccn1 | -7 | 0 | ? | ? | ? | -18%
COc1ccc(N2CCN(C(=O)COC(=O)c3ccc(C)o3)CC2)cc1 | 2 | -10 | 6% | -9% | -17% | 50µM*
CC1=C(C)C(C)=C(C#N)C(=C(C#N)C#N)N1 | 6 | -4 | 6% | ? | -19% | 40µM*
COc1ccc(-n2ncc(C(=O)N3CCN(C(=O)c4ccco4)CC3)c2C2CCN(C(=O)OC(C)(C)C)CC2)cc1 | . | . | 31% | 9%[57.1 µM] | 1% | -7%[59 µM]
COc1ccc(Cn2c(C(=O)O)c(CNC3CCC(C)CC3)c3ccc(C)cc32)cc1 (configuration not stated) | . | . | 14% | ? | -26% | ?
COc1ccc(/C=N/Nc2nc3ccccc3o2)cc1O | -11 | -4 | 20% | -2% | -22% | 40µM*
COc1ccc(-c2c(=O)n(OCc3ccccn3)c3ccccc3[n+]2[O-])cc1OC | -1 | -1 | -7% | -4% | -30% | ?
C#CCOCCOCCOCCNc1nc(N2CCN(C(=O)[C@H](CCCCN)n3cc(CN)nn3)CC2)nc(N2CCN(C(=O)[C@H](CCC(=O)O)n3cc([C@@H](N)CCCCN)nn3)CC2)n1 | -14 | -15 | 32% | . | 89µM* | .
CN1CCN(C(c2cccc(Br)c2)c2sc3nc(-c4ccco4)nn3c2O)CC1 (configuration not stated) | . | . | 18% | -20% | -20% | -3%[59 µM]
Oc1ccccc1C1C=C(c2ccc3c(c2)OCO3)NC(c2cccc(F)c2)N1 (configuration not stated) | . | . | 20% | . | ? | .
Cc1ccc(OCC(=O)OC2=C(C(=O)c3ccccc3)N(C)S(=O)(=O)c3ccccc32)cc1 | . | . | 6% | -18% | ? | 20µM*
COc1cc(NS(=O)(=O)c2ccc3[nH]c4c(c3c2)CCCC4)cc(OC)c1OC | . | . | -17% | ? | ? | ?
CC1=C([N+](=O)[O-])C(c2ccc(O)c(O)c2)NC(=O)N1 (configuration not stated) | 7 | 0 | 11% | 19% | -19% | 10µM*
Cc1cccc(NC(=O)c2ccccc2NC(=O)C2CCCCC2)c1C | -1 | 0 | 0% | 50µM* | -13% | 15%[0.501 µM]
C/C(=C\C(=O)c1ccc(F)cc1)Nc1ccc(N2CCOCC2)cc1 | -23 | -19 | 3% | -9% | ? | 40µM*
Oc1cc2c(cc1CN1CCN(c3ncccn3)CC1)OCO2 | -2 | -2 | 13% | -30% | ? | 4µM*
CCN(CC)CCCC(C)NC(=O)c1cccc(S(=O)(=O)N2CCc3ccccc32)c1 (configuration not stated) | 4 | 1 | -16% | -12% | -28% | 45µM*
SMILES | CtBP-E1A blk | Six1-Eya2 inh | HP1b binding inh | BAZ2B block | JMJD2A Tudor | G9a block
CCN(CC)S(=O)(=O)c1ccc2c(c1)[nH]c(=S)n2CC | 2 | -2 | -4% | . | -16% | 7.9µM*
Cc1ccc(CNC(=O)CCCn2nc(C)n3c(cc4sccc43)c2=O)cc1 | . | . | 34% | 6% | 9% | -5%[59 µM]
CCCCn1c(N)c(N(CCOC)C(=O)CSCc2c(C)noc2C)c(=O)[nH]c1=O | 2 | -1 | 34% | -17% | -10% | -3%
CCn1nnc(NC(=O)Cc2ccc(Cl)cc2)n1 | -2 | 0 | 32% | -14% | -13% | 13%
CCc1ccc(C(=O)c2cn(CC(=O)Nc3cc(OC)ccc3OC)c3ccc(C)cc3c2=O)cc1 | . | . | 22% | -9% | -14% | -11%[59 µM]
CC1=NN(c2ccccc2)C(=O)/C1=C\c1c(C)[nH]n(-c2ccccc2)c1=O | 2 | 4 | -10% | -35% | ? | ?
Cc1ccc(S(=O)(=O)NNc2c3ccccc3nc3ccc(Cl)cc23)cc1 | -2 | -12 | . | . | . | .
NS(=O)(=O)c1ccc(NC(=O)c2cccc(N3C(=O)c4ccccc4C3=O)c2)cc1 | 3 | 6 | 1%[57 µM] | ? | ? | 10µM*
COc1cccc(N2CCN(C(=O)CCCCCNc3nc(=S)[nH]c4ccccc34)CC2)c1 | ? | ? | -3% | 32µM* | -33% | -46%
S=C(c1ccc(-c2ccc(Cl)cc2Cl)o1)N1CCCC1 | . | -2 | ? | -14% | 50µM* | .
COc1ccc(-n2nc(C(=O)NCCc3ccc(Cl)cc3)c3c4ccccc4n(C)c3c2=O)cc1 | . | . | 27% | . | 6% | 4%[59 µM]
CCN(CC)CC(O)Cn1c2ccccc2c2ccccc21 (configuration not stated) | -3 | 6 | 15% | 0% | -3% | 13%[12.7 µM]
Cc1nc(-c2ccccc2)cn(O)c1=O | . | 7 | 6% | 79µM* | 28µM* | ?
O=C(Nc1nnc(SCCC2OCCO2)s1)C1CC(=O)N(c2ccc(F)cc2)C1 (configuration not stated) | 13 | -7 | 27% | ? | -21% | 40µM*
CCOC(=O)C1=C(c2ccccc2)OC(N)=C(C#N)C1c1ccco1 (configuration not stated) | 6 | 5 | 41% | 5% | -3% | 45µM*
CC(C)CN(C(=O)CCCc1nc2ccccc2c(=O)[nH]1)c1c(N)n(Cc2ccccc2)c(=O)[nH]c1=O | 1 | 8 | 17% | 13% | -10% | 40µM*
O=C(CN1C(=O)c2ccccc2C1=O)Nc1ccccc1C(F)(F)F | 1 | 5 | 27% | -6% | -15% | 21%
COc1ccc(NC(=O)CCS(=O)(=O)c2cc3c4c(c2)CCN4C(=O)CC3)cc1OC | . | . | 9% | -7% | -6% | -29%[59 µM]
O=C1C(c2ccccc2)=[N+]([O-])c2ccccc21 | 2 | 7 | ? | 10µM* | 25µM* | -11%[2.33 µM]
S=C(N/N=C/c1cccc2ccccc12)Nc1cccc(Cl)c1 | -5 | -7 | 9% | 79µM* | -20% | -1%

Assay outcomes from PubChem.
